Experimental data: the supplement of paper PMC11417369
± gives the standard deviation of the averaged measurements. The full ranking holds about 25,000 sequences; the median of “ln(normalized median fluorescence intensity)” is about 8.9, and the highest 2% start at about 10. The entries come from a sample that favours the highest values as a whole.

Each sequence was assayed on PfAP2-LT AP2 domain (GST-tagged) (assay: gcPBM binding intensity (ln(normalized median fluorescence intensity)); higher = stronger DNA binding).
How it was run: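 Binding intensity is the highest Masliner-normalised natural-log median intensity over replicate spots in either probe orientation. To obtain it, GST-tagged P. falciparum DNA-binding domains made in E. coli were incubated for 1 h on an Agilent 4 × 180k array of primer-extended double-stranded 36-bp intergenic genomic probes plus negative controls. Detection used Alexa488 anti-GST antibody with scanning at 488 nm.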
For “TTAGAAATTCATTTTACACACAATTCAAAAGAATGT [CACACA_site2104]”, the “gcPBM binding intensity (ln)” value was 8.79 ± 0.42. With “ACATTCTATACATACACACCCACACCCAAAAAAAAA [CACACA_site863]” the “gcPBM binding intensity (ln)” value was 9.59 ± 0.042. For “CATCACCTTTTTAAATGTACGCATAATACCAAAAAA [XGTACX_site1587]”, the “gcPBM binding intensity (ln)” value was 8.6 ± 0.48. For “TAGAATAATCCTTACACACACACACCCACGAATAAA [CACACA_site483]”, the “gcPBM binding intensity (ln)” value was 10.1 ± 0.2. In the case of “ATCAAAAACATACCTACACACACAATATGTATATAT [CACACA_site9171]”, the “gcPBM binding intensity (ln)” value is reported as 9.51 ± 0.28. “TATAAAAAAATATATATATATATTATATGTGTAGAA [TGCATGCA_negctrl_site391]” was tested, and the “gcPBM binding intensity (ln)” value was 8.71 ± 0.54. With “TGCAACAAAATAAACACACACACACCCCCACAAAAA [CACACA_site3388]” the “gcPBM binding intensity (ln)” value was 10.36 ± 0.057. With “ATGATTTATTATTATACACACAAAAAAAAAAAAGGA [CACACA_site264]” the “gcPBM binding intensity (ln)” value was 8.84 ± 0.42. “TAATATGCATAAAATTGTACAAACTTACATATAATA [XGTACX_site2752]” was tested, and the “gcPBM binding intensity (ln)” value was 8.92 ± 0.45. For “TAATAAAATATGTACACACATACACCCATATATATA [CACACA_site1220]”, the “gcPBM binding intensity (ln)” value was 9.21 ± 0.35. “CATACTCACCAACACACACACACACCCATATAGAAT [CACACA_site592]” was tested, and the “gcPBM binding intensity (ln)” value was 10.2 ± 0.28. With “AAATATTATGTGGCAAGTACATAAAGAAAATGCTTA [XGTACX_site3356]” the “gcPBM binding intensity (ln)” value was 8.89 ± 0.56. For “TCTCATAGGAAACACACACACACACCCACATATATA [CACACA_site1738]”, the “gcPBM binding intensity (ln)” value was 10.1 ± 0.11. In the case of “ACATACATACCCCCACGTACGTACCGAAACACCACC [XGTACX_site1982]”, the “gcPBM binding intensity (ln)” value is reported as 9.74 ± 0.028. With “ATATTTTTATTTAAACGTACATACACGTTGAAAAGA [XGTACX_site4567]” the “gcPBM binding intensity (ln)” value was 8.43 ± 0.4. For “TTATATTATATATATATTATATATATGTATGCATAA [TGCATGCA_negctrl_site481]”, the “gcPBM binding intensity (ln)” value was 8.72 ± 0.2. “TACATATAAAAGTACACACACACACCCATATATATA [CACACA_site941]” was tested, and the “gcPBM binding intensity (ln)” value was 10.1 ± 0.3. For “TATTTTTTTTGATATTGTACTTTTTTATTATTTTTT [XGTACX_site566]”, the “gcPBM binding intensity (ln)” value was 8.76 ± 0.51. With “TATATATATTATAATACATGCGGTGATGAAAGTTAT [TGCATGCA_site924]” the “gcPBM binding intensity (ln)” value was 9.07 ± 0.58. With “ATTTATGAAAGAAATAGTACACACATAAACATTTGT [XGTACX_site5862]” the “gcPBM binding intensity (ln)” value was 9.03 ± 0.36. In the case of “AAATAATTCAAAAAAACACACAAATTACAAAATAAA [CACACA_site269]”, the “gcPBM binding intensity (ln)” value is reported as 8.92 ± 0.55. In the case of “TTAATCATAAAAGTCACACATAATAAGAAAAAGCTT [CACACA_site4616]”, the “gcPBM binding intensity (ln)” value is reported as 8.78 ± 0.37. In the case of “AGTATACTCAAACACACACACACAAAAAAAAAAAAA [CACACA_site4398]”, the “gcPBM binding intensity (ln)” value is reported as 9.88 ± 0.58. For “AAATGGGCTTATTTATGTACTTAAATATATCTACCC [XGTACX_site3823]”, the “gcPBM binding intensity (ln)” value was 8.85 ± 0.61. In the case of “AATATAAATAATGTTAAACACACATACCGATATATA [CACACA_site8869]”, the “gcPBM binding intensity (ln)” value is reported as 9.02 ± 0.45. “ATATATATATGTATGTATATATATATATATATGTTT [CACACA_negctrl_site248]” was tested, and the “gcPBM binding intensity (ln)” value was 9.08 ± 0.34. With “ATATATATTTTAATAACACACATATATTATATTATA [CACACA_site4387]” the “gcPBM binding intensity (ln)” value was 8.7 ± 0.38. In the case of “TACCTATACAGACACACACACACACGCCCACAAAAA [CACACA_site6375]”, the “gcPBM binding intensity (ln)” value is reported as 10.2 ± 0.37. In the case of “TTAATAACAAAATAAACACACATATATAAATACCCA [CACACA_site4960]”, the “gcPBM binding intensity (ln)” value is reported as 9.11 ± 0.4. “TAATTATATAAATACACACACATACACCCAAATAAA [CACACA_site5819]” was tested, and the “gcPBM binding intensity (ln)” value was 9.8 ± 0.2. With “ATAACATATTTCTTTTGTACTCAAAATAAAATTAAT [XGTACX_site2479]” the “gcPBM binding intensity (ln)” value was 8.37 ± 0.4. In the case of “GTAGAGAAAAAAATGTGGACACAAAAAATAAAAAGG [XGTACX_site4058]”, the “gcPBM binding intensity (ln)” value is reported as 8.96 ± 0.45. With “ATATATGGGGCGCAGGAAAAGAGTTTTGGAAATAAA [CACACA_negctrl_site1265]” the “gcPBM binding intensity (ln)” value was 8.98 ± 0.55. With “TTATTATTAAGACACACACACAAAAAAAAAAAAAAA [CACACA_site6805]” the “gcPBM binding intensity (ln)” value was 9.26 ± 0.46. In the case of “ATATAAGAAAAGCACACACACACAAAAAAAAAAAAA [CACACA_site2827]”, the “gcPBM binding intensity (ln)” value is reported as 10.1 ± 0.42. For “AAAAAAAAAACATACACACATACATACATATATATT [CACACA_site949]”, the “gcPBM binding intensity (ln)” value was 9.28 ± 0.27. In the case of “ATTTTAGAATAAATTTTTTACATTAAAAAACTATTT [CACACA_negctrl_site1414]”, the “gcPBM binding intensity (ln)” value is reported as 8.21 ± 0.54. In the case of “AAAAAAAAAAAAAACACACACATATCTATAATATAT [CACACA_site7481]”, the “gcPBM binding intensity (ln)” value is reported as 9.35 ± 0.44. “ATATATATATATATATGTACATATATATATAATTTT [XGTACX_site4146]” was tested, and the “gcPBM binding intensity (ln)” value was 9.34 ± 0.54. “TATATATATATATATATATATATATATGTGTATGTA [TGCATGCA_negctrl_site255]” was tested, and the “gcPBM binding intensity (ln)” value was 10.2 ± 0.26. “TATAAAGGTGAAATTTGTACATAGTCATTTTTTAAT [XGTACX_site4811]” was tested, and the “gcPBM binding intensity (ln)” value was 8.52 ± 0.42. For “AGTAATTTAAGGAATACACACAAGAAAAAAATAAGA [CACACA_site6177]”, the “gcPBM binding intensity (ln)” value was 9.13 ± 0.61. “TATACAGATAAATACACACACACATATATATATATA [CACACA_site4845]” was tested, and the “gcPBM binding intensity (ln)” value was 10.3 ± 0.25. With “TATTAATCCTTTTGCTTGGAAACATTCAAAAGGAAG [CACACA_negctrl_site1129]” the “gcPBM binding intensity (ln)” value was 8.18 ± 0.41. For “ATAAAAAGGAGACACACACACACACGCATATTTATA [CACACA_site6551]”, the “gcPBM binding intensity (ln)” value was 10.3 ± 0.26. For “ACCTACATAACATACACACGCATATATATAATTTTA [CACACA_site2847]”, the “gcPBM binding intensity (ln)” value was 9.22 ± 0.33. In the case of “AAAAAAAAAAGACACACACACAAATACAAATACATA [CACACA_site6334]”, the “gcPBM binding intensity (ln)” value is reported as 10 ± 0.28. In the case of “ATATATATATAAATATGTACATATATACATATATAC [XGTACX_site2374]”, the “gcPBM binding intensity (ln)” value is reported as 8.89 ± 0.23. “CATATAATTATTTTCACACATATAACTACATCTATA [CACACA_site5915]” was tested, and the “gcPBM binding intensity (ln)” value was 8.82 ± 0.43. For “AAAAAAAAAAAACACACACACACACCCATACATACA [CACACA_site707]”, the “gcPBM binding intensity (ln)” value was 10.4 ± 0.14. In the case of “AGAATAAAAAGGAACACACACACACCCATATATATA [CACACA_site3590]”, the “gcPBM binding intensity (ln)” value is reported as 10.1 ± 0.5. For “CCCACAGACGGACACACACACATATATATATATATA [CACACA_site4351]”, the “gcPBM binding intensity (ln)” value was 10.4 ± 0.22. With “TTTTATTTATCATACACACACAGAAAAAAAAAAAAA [CACACA_site158]” the “gcPBM binding intensity (ln)” value was 8.89 ± 0.32. In the case of “CAATACTATTATTATAGTACGTATAAAATTATATAT [XGTACX_site4950]”, the “gcPBM binding intensity (ln)” value is reported as 8.71 ± 0.49.
